# An excerpt weighted towards active compounds, which were near 18% of everything screened.
# IL1B secr inh: blocks inflammasome-driven IL-1 beta release; THP-1 LPS/ATP IL-1B secretion, AlphaLISA, 16 h; active compounds read low; activity change, % at 57.5 µM; 360,000 tested, 4.7% active; AID 743279; in the data active = activity change below about -50%; inconclusive = mostly about -30% to -49%; note: % is set by controls: 0 for no effect and ±100 for the full control effect
#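 Secreted IL-1B measured by AlphaLISA bead assay after 16 h compound exposure of THP-1 cells; compounds (final up to 57.5 uM) added 1 h before LPS (250 ng/mL) and ATP (1.25 mM) stimulation; lower signal means less secretion.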
# DT40 TDP1 no CPT: qHTS for Inhibitors of human tyrosyl-DNA phosphodiesterase 1 (TDP1): qHTS in cells in absence of CPT | Potency, µM (series often up to 46.2 µM), inactives show at the top dose activity change, negative = growth inhibition, hits mostly inhibitors | DT40 Tdp1-/- hTDP1 cells, no CPT, ATP luminescence, 48 h | AID 686978, 2013 | 420,000 tested, 15% active; note: potency is the fitted concentration of half-maximal effect; % is set by controls: 0 for no effect and ±100 for the full control effect; nearly all actives have a fitted effect of over 55% in size
#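 Chicken DT40 Tdp1-/- cells complemented with human TDP1, screened without camptothecin (DMSO vehicle only), 400 cells/well. Compounds pin-transferred, cells incubated at 37 °C for at least 48 hr. Growth read as ATP-dependent luminescence (CellTiter-Glo, 30 min at RT).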
# TDP1 cell CPT: growth inhibition of DT40 Tdp1-/-;hTDP1 cells with camptothecin (screen for TDP1 inhibitors) | chicken DT40 Tdp1-/-;hTDP1 cells + 20 nM CPT, ATP luminescence, 48 h | Potency, µM (titrated, usually from 46.2 µM), for the others: top-dose activity change, negative = growth inhibition, actives largely listed as inhibitors | 420,000 tested, 12% active; note: potency is the fitted concentration of half-maximal effect; % is set by controls: 0 for no effect and ±100 for the full control effect; nearly all actives have a fitted effect of over 55% in size
#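 Cell growth measured by CellTiter-Glo luminescence after a minimum 48 h, 37 C compound exposure with 20 nM CPT in Tdp1-knockout DT40 cells stably expressing hTDP1, seeded 400/well; qHTS titration format.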
# TGFb SMAD3 inh: inhibitors of TGF-b signaling. HepG2 CAGA-GFP TGF-b/SMAD3 reporter, GFP fluorescence, 18 h; TGF-beta stimulated, 500 pg/mL final. AID 588855. 410,000 tested, 1.2% active. Potency, µM (titrated, usually from 46.1 µM), without a hit: at the top dose activity, negative = inhibition, usual class: inhibitors; note: potency is the fitted concentration of half-maximal effect; % is set by controls: 0 for no effect and ±100 for the full control effect; nearly all actives have a fitted effect of over 65% in size
#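 Inhibition was scored as loss of TGF-beta-induced (500 pg/mL final, 18 hours, 37 degrees C) GFP in HEPG2 cells carrying a CAGA-GFP reporter, in DMEM with 1% FBS. Well GFP was summed per cell; Activity was normalised to unstimulated and stimulated DMSO wells, then concentration-response fitting.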
# TDP1 inh: TDP1 (human) enzyme inhibition; AID 485290; recombinant TDP1, AlphaScreen DNA substrate cleavage; Q9NUW8; Potency, µM (series often up to 130 µM), for the others: at the highest dose activity change, negative = inhibition, hits mostly inhibitors; 350,000 tested, 0.28% active; note: potency is the fitted concentration of half-maximal effect; % is set by controls: 0 for no effect and ±100 for the full control effect; nearly all actives have a fitted effect of over 40% in size
# Target sequence (Q9NUW8 whole entry, looked up): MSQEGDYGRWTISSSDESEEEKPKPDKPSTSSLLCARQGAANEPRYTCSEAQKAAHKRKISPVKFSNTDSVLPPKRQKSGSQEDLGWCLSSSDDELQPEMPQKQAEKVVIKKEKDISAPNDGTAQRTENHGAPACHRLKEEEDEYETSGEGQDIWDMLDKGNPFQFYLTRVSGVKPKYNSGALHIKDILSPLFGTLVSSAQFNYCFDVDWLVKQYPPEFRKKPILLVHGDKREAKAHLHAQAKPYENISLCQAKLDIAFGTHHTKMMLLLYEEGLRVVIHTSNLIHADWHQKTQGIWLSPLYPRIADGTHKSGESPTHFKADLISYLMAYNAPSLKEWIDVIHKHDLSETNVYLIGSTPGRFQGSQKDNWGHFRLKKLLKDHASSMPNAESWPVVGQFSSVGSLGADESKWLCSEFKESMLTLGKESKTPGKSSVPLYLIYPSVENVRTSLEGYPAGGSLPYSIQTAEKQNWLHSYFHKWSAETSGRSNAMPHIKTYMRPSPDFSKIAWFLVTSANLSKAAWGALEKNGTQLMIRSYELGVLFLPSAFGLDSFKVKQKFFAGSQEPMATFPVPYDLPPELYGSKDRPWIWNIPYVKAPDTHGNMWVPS
#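 Recombinant E. coli-expressed Tdp1 (1 nM) preincubated with compound 15 min at RT, then 5'-biotin/3'-phosphotyrosine-FITC DNA substrate (15 nM) added for 5 min. AlphaScreen beads (10 ug/ml) added, 10 min RT; tyrosine-FITC cleavage read as signal loss.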
# HepG2 viability: counter-screen for TGF-b inhibitors: cytotoxicity in HepG2 cells; 410,000 tested, 0.76% active; HepG2 CAGA-GFP viability, ATP luminescence, 18 h; Potency, µM (titrated, usually from 46.1 µM), for inactives: at the highest dose activity change, negative = cytotoxicity, most hits filed as cytotoxic; note: potency is the fitted concentration of half-maximal effect
#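 HepG2 CAGA-GFP cells (1000/well, DMEM with 1% FBS) received compound, then TGF-beta at 500 pg/mL final, and were incubated 18 hours at 37 degrees C. Viability was read by CellTiter-Glo luminescence. Media-only wells were set as complete cell-killing and DMSO as no toxicity.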
# Numbers without * were called inactive; u = inconclusive; x = not tested or not shown. Unless noted, calls come from the whole dose curve; as a rule, active = well fitted curve in the direction sought with a large enough effect; inconclusive = small, poorly fitted or top-dose-only effect, or another doubt; inactive = no such curve, though single readings can be large; an effect the other way counts as inactive or inconclusive.
SMILES,IL1B secr inh,DT40 TDP1 no CPT,TDP1 cell CPT,TGFb SMAD3 inh,TDP1 inh,HepG2 viability
Cc1ccc(S(=O)(=O)NCc2ccccc2)cc1C(=O)N(C)CC(=O)Nc1ccccc1Br,-9,-17%,u,2%,x,1%
O=C(COc1ccc(Br)cc1CNC1CCCC1)Nc1ccccc1,-63*,18µM*,u,-5%,0%,-37%
CCCCCCCCCC[n+]1ccc(/C=C/c2c(C)[nH]c3ccccc23)cc1,x,0.4µM*,0.56µM*,211%,x,-101%
COc1ccc(Cl)cc1NC(=O)C(C)N1CCN(c2ccccn2)CC1 (configuration not stated),-5,18µM*,u,-18%,x,-15%
COc1ccccc1-c1nccc(Nc2ccc(F)cc2)n1,x,u,23µM*,x,x,x
COC(=O)c1c(NC(=O)c2ccccc2)sc(C(N)=O)c1C,40,u,-1%,15%,2%,12%
CCOC(=O)N(C)c1c(CC)nc2c(OCc3cc(Cl)cc(Cl)c3)cccn12,u,21µM*,u,u,x,-29%
S=c1[nH]nc(-c2ccccn2)n1/N=C/c1c(Cl)cccc1Cl,5,-5%,15%,5%,3%,7%
CC(=O)Nc1ccc(-c2csc(NC(=O)Cc3ccccc3F)n2)cc1,-13,u,u,-11%,x,-22%
COc1ccccc1NC(=O)CN(c1ccccc1C)S(C)(=O)=O,10,-4%,3%,25%,x,-7%
CCc1ccccc1NC(=O)N1CC(C)Sc2ccccc21 (configuration not stated),x,u,21µM*,0%,4%,-34%
CCOC(=O)c1ccc(N2CCN(c3ccccc3OC)CC2)c(NC(=O)Nc2ccc(CC)cc2)c1,x,u,u,1%,3%,-3%
O=C(CN1CCCCC1)Nc1ccc(S(=O)(=O)c2ccc(NC(=O)CN3CCCCC3)cc2)cc1,11,13µM*,16µM*,7%,x,11%
CN(C)c1ccc(/C=C/c2nc3ccccc3c(=O)n2-c2ccc(C(=O)O)cc2)cc1,-7,u,-20%,155%,x,-18%
CCOC(=O)c1c(NC(=O)c2ccco2)n(C2CCCCC2)c2nc3ccccc3nc12,-21,8.2µM*,7.3µM*,75%,4%,-37%
C/C(=N\NC(=O)c1nnn(-c2nonc2N)c1-c1ccc2c(c1)OCO2)c1cccs1,8,u,1.6µM*,0%,1%,-10%
CC(C)C[C@@H](CC(=O)N[C@@H](CCC(=O)O)CC(=O)O)NC(=O)[C@@H]1CNCC[C@H]1NC(=O)C[C@H](CCCN)NC(=O)C[C@H](CO)NC(=O)[C@@H]1CCCC[C@H]1N,x,x,x,x,-1%,x
Cc1ccc(-c2[nH]ncc2C(=O)c2ccc(Br)cc2)c(O)c1,-82*,u,u,u,x,-32%
CC(C)CCN1C(=O)c2ccc(C(=O)Nc3ccccc3C(=O)O)cc2C1=O,16,3%,-15%,-1%,x,-2%
O=C(NCC1CCCO1)c1cn(-c2ccccc2)nc1-c1ccc(F)cc1 (configuration not stated),5,-1%,-30%,2%,1%,-13%
Cc1ccc(-c2cc(C(=O)Nc3ccccn3)c3ccccc3n2)o1,-24,23µM*,u,-20%,x,5%

# High-throughput results as filed in PubChem.
